PubChem BioAssay AID1159580 (chemical genetic matrix, 2015)
The campaign covered roughly 5,500 compounds. About 2,000 (36%) were called active. Not shown: some 18% with an inconclusive outcome. No stated cut-off is given here; in the data, active means normalized growth mostly below about 0.91 (no sharp cut-off); inconclusive means no clear call, values can overlap the other calls; inactive means mostly above about 0.92. This is one part of the list.

Test: chemical genetic growth profiling, strain panel (AID 1159580);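 further: tested at 20 µM; growth read once vehicle control cultures reached saturation at 30 °C; 1 = growth at the plate median or of vehicle wells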
Conditions: growth OD
[1] = S. cerevisiae deletion strains, locus YDR150W, strain NUM1, stronger effect = lower value
[2] = S. cerevisiae deletion strains, locus YGR078C, strain PAC10, stronger effect = lower value
[3] = S. cerevisiae deletion strains, locus YMR307W, strain GAS1, stronger effect = lower value
[4] = S. cerevisiae deletion strains, locus YNL153C, strain GIM3, stronger effect = lower value
[5] = S. cerevisiae deletion strains, locus YNL322C, strain KRE1, stronger effect = lower value
[6] = S. cerevisiae deletion strains, locus YPL241C, strain CIN2, stronger effect = lower value

Measured: normalized growth

CC#CCOC(=O)c1c(C)nc2sc3c(c2c1N)CCC(O)C3 (stereo not given)
inactive: S. cerevisiae deletion strains, locus YAL040C, strain CLN3, stronger effect = lower value 1.06 | S. cerevisiae deletion strains, locus YCL061C, strain MRC1 (second series), stronger effect = lower value 0.993 | [1] 0.987 | S. cerevisiae deletion strains, locus YDR363W, strain ESC2, stronger effect = lower value 1 | S. cerevisiae deletion strains, locus YER002W, strain NOP16, stronger effect = lower value 0.971 | [2] 0.982 | [3] 0.994 | [4] 1.18 | S. cerevisiae deletion strains, locus YNL175C, strain NOP13, stronger effect = lower value 0.955 | S. cerevisiae deletion strains, locus YNL197C, strain WHI3, stronger effect = lower value 0.967 | S. cerevisiae deletion strains, locus YNL224C, strain SQS1, stronger effect = lower value 0.971 | [5] 0.982 | S. cerevisiae deletion strains, locus YOR083W, strain WHI5 (second series), stronger effect = lower value 0.891 | [6] 0.99

CC1(C)CC2C1(O)CCC1(C)C=CC(O)C21CO (stereo not given)
inactive: S. cerevisiae deletion strains, locus YAL013W, strain DEP1, stronger effect = lower value 0.99 | S. cerevisiae deletion strains, locus YBR021W, strain FUR4, stronger effect = lower value 1.01 | S. cerevisiae deletion strains, locus YBR229C, strain ROT2, stronger effect = lower value 0.995 | S. cerevisiae deletion strains, locus YCL029C, strain bik1, stronger effect = lower value 0.975 | S. cerevisiae deletion strains, locus YDL035C, strain GPR1, stronger effect = lower value 0.983 | S. cerevisiae deletion strains, locus YDL074C, strain BRE1, stronger effect = lower value 1.03 | S. cerevisiae deletion strains, locus YDL101C, strain DUN1, stronger effect = lower value 0.998 | S. cerevisiae deletion strains, locus YDL134C, strain PPH21, stronger effect = lower value 0.998 | S. cerevisiae deletion strains, locus YDL185W, strain tfp1, stronger effect = lower value 0.976 | S. cerevisiae deletion strains, locus YDL192W, strain arf1, stronger effect = lower value 0.979 | S. cerevisiae deletion strains, locus YDR101C, strain arx1, stronger effect = lower value 1 | [1] 0.987 | S. cerevisiae deletion strains, locus YDR162C, strain NBP2, stronger effect = lower value 1.03 | S. cerevisiae deletion strains, locus YDR318W, strain mcm21, stronger effect = lower value 0.975 | S. cerevisiae deletion strains, locus YDR388W, stronger effect = lower value 0.993 | S. cerevisiae deletion strains, locus YDR502C, strain sam2, stronger effect = lower value 1.01 | S. cerevisiae deletion strains, locus YEL061C, strain CIN8, stronger effect = lower value 0.992 | S. cerevisiae deletion strains, locus YER110C, stronger effect = lower value 0.959 | S. cerevisiae deletion strains, locus YER155C, strain BEM2, stronger effect = lower value 0.995 | S. cerevisiae deletion strains, locus YER167W, strain BCK2, stronger effect = lower value 0.982 | S. cerevisiae deletion strains, locus YGL078C, strain dbp3, stronger effect = lower value 0.994 | S. cerevisiae deletion strains, locus YGL086W, strain mad1, stronger effect = lower value 0.969 | S. cerevisiae deletion strains, locus YGL248W, strain PDE1, stronger effect = lower value 0.993 | [2] 1.03 | S. cerevisiae deletion strains, locus YGR135W, strain pre9, stronger effect = lower value 1.02 | S. cerevisiae deletion strains, locus YGR229C, strain SMI1, stronger effect = lower value 1.03 | S. cerevisiae deletion strains, locus YGR252W, strain gcn5, stronger effect = lower value 0.995 | S. cerevisiae deletion strains, locus YHR030C, strain SLT2, stronger effect = lower value 0.982 | S. cerevisiae deletion strains, locus YHR079C, strain IRE1 (second series), stronger effect = lower value 0.988 | S. cerevisiae deletion strains, locus YHR094C, strain hxt1, stronger effect = lower value 0.98 | S. cerevisiae deletion strains, locus YHR129C, strain ARP1, stronger effect = lower value 0.997 | S. cerevisiae deletion strains, locus YHR200W, strain rpn10, stronger effect = lower value 0.984 | S. cerevisiae deletion strains, locus YIL066C, strain RNR3, stronger effect = lower value 0.992 | S. cerevisiae deletion strains, locus YIL073C, strain SPO22, stronger effect = lower value 0.873 | S. cerevisiae deletion strains, locus YIL125W, strain kgd1, stronger effect = lower value 0.976 | S. cerevisiae deletion strains, locus YIR030C, strain dcg1, stronger effect = lower value 0.99 | S. cerevisiae deletion strains, locus YJL095W, strain BCK1, stronger effect = lower value 1.04 | S. cerevisiae deletion strains, locus YJL134W, strain LCB3, stronger effect = lower value 0.992 | S. cerevisiae deletion strains, locus YJL168C, strain set2, stronger effect = lower value 0.989 | S. cerevisiae deletion strains, locus YJL187C, strain SWE1 (second series), stronger effect = lower value 1 | S. cerevisiae deletion strains, locus YJR043C, strain POL32, stronger effect = lower value 0.994 | S. cerevisiae deletion strains, locus YJR075W, strain HOC1, stronger effect = lower value 0.988 | S. cerevisiae deletion strains, locus YKL009W, strain mrt4, stronger effect = lower value 0.95 | S. cerevisiae deletion strains, locus YKL068W, stronger effect = lower value 0.98 | S. cerevisiae deletion strains, locus YKL085W, strain MDH1 (second series), stronger effect = lower value 0.976 | S. cerevisiae deletion strains, locus YKL085W, strain MDH1, stronger effect = lower value 0.976 | S. cerevisiae deletion strains, locus YKL190W, strain CNB1, stronger effect = lower value 0.999 | S. cerevisiae deletion strains, locus YKR001C, strain vps1, stronger effect = lower value 1 | S. cerevisiae deletion strains, locus YLR039C, strain RIC1, stronger effect = lower value 0.945 | S. cerevisiae deletion strains, locus YLR058C, strain SHM2, stronger effect = lower value 0.983 | S. cerevisiae deletion strains, locus YLR102C, strain apc9, stronger effect = lower value 0.987 | S. cerevisiae deletion strains, locus YLR262C, strain YPT6, stronger effect = lower value 0.936 | S. cerevisiae deletion strains, locus YLR268W, strain sec22, stronger effect = lower value 1.02 | S. cerevisiae deletion strains, locus YLR330W, strain CHS5, stronger effect = lower value 0.984 | S. cerevisiae deletion strains, locus YLR342W, strain FKS1 (second series), stronger effect = lower value 0.994 | S. cerevisiae deletion strains, locus YLR371W, strain rom2, stronger effect = lower value 0.969 | S. cerevisiae deletion strains, locus YLR418C, strain cdc73, stronger effect = lower value 1.06 | S. cerevisiae deletion strains, locus YML016C, strain PPZ1, stronger effect = lower value 0.994 | S. cerevisiae deletion strains, locus YML032C, strain rad52, stronger effect = lower value 1.09 | S. cerevisiae deletion strains, locus YML124C, strain tub3, stronger effect = lower value 0.988 | S. cerevisiae deletion strains, locus YMR078C, strain ctf18, stronger effect = lower value 0.985 | S. cerevisiae deletion strains, locus YMR223W, strain ubp8, stronger effect = lower value 0.977 | S. cerevisiae deletion strains, locus YMR263W, strain SAP30, stronger effect = lower value 1.01 | [3] 1.08 | S. cerevisiae deletion strains, locus YNL067W, strain RPL9B, stronger effect = lower value 1.03 | S. cerevisiae deletion strains, locus YNL128W, strain TEP1, stronger effect = lower value 0.996 | [4] 1.03 | S. cerevisiae deletion strains, locus YNL233W, strain BNI4, stronger effect = lower value 1.04 | S. cerevisiae deletion strains, locus YNL250W, strain rad50, stronger effect = lower value 0.973 | S. cerevisiae deletion strains, locus YNL271C, strain bni1, stronger effect = lower value 0.973 | S. cerevisiae deletion strains, locus YNL298W, strain CLA4, stronger effect = lower value 0.977 | S. cerevisiae deletion strains, locus YNL307C, strain MCK1, stronger effect = lower value 0.999 | [5] 0.981 | S. cerevisiae deletion strains, locus YNR052C, strain pop2, stronger effect = lower value 0.963 | S. cerevisiae deletion strains, locus YOL006C, strain TOP1, stronger effect = lower value 1.03 | S. cerevisiae deletion strains, locus YOL012C, strain htz1 1.26 | S. cerevisiae deletion strains, locus YOL147C, strain pex11, stronger effect = lower value 0.977 | S. cerevisiae deletion strains, locus YOR061W, strain CKA2, stronger effect = lower value 0.997 | S. cerevisiae deletion strains, locus YOR069W, strain VPS5, stronger effect = lower value 0.994 | S. cerevisiae deletion strains, locus YOR136W, strain idh2, stronger effect = lower value 0.984 | S. cerevisiae deletion strains, locus YOR144C, strain elg1, stronger effect = lower value 0.984 | S. cerevisiae deletion strains, locus YOR184W, strain ser1, stronger effect = lower value 0.965 | S. cerevisiae deletion strains, locus YOR316C, strain cot1, stronger effect = lower value 0.991 | S. cerevisiae deletion strains, locus YPL055C, strain LGE1, stronger effect = lower value 1.03 | [6] 0.991 | S. cerevisiae deletion strains, locus YPR119W, strain clb2, stronger effect = lower value 0.988 | S. cerevisiae deletion strains, locus YPR141C, strain kar3, stronger effect = lower value 0.982 | S. cerevisiae deletion strains, locus YPR163C, strain tif3, stronger effect = lower value 0.972 | S. cerevisiae deletion strains, locus YPR167C, strain met16, stronger effect = lower value 0.994 | S. cerevisiae deletion strains, strain wtn01, stronger effect = lower value 1.02 | S. cerevisiae strains, strain wild type, stronger effect = lower value 0.993
